Measured values: the supplement of paper PMC10849652
Of roughly 8,800 targets only a part is listed; those with a hit were picked by preference. About 0.5% of all pairs of compound and target were hits.

How the values were obtained:
Assay in all cases: log2 fold change, soluble protein after heating vs DMSO (PISA); higher = thermal stabilisation; K562 lysate, 10 uM; active = over 0.2 and 3.5 SD of the protein, either way, in both replicates (recomputed)
lapatinib = compound: CS(=O)(=O)CCNCc1ccc(-c2ccc3ncnc(Nc4ccc(OCc5cccc(F)c5)c(Cl)c4)c3c2)o1 [lapatinib]
How it was run: (§1)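 Following dounce homogenisation of K562 pellets in PBS pH 7.4 with 1 mM MgCl2, crude extract at 1 mg/mL protein was incubated for 30 min with 10 μM compound. Aliquots were then heated for 3 min over 48°C-58°C and pooled, NP-40 was added to 0.5% at 4°C, and soluble protein was recovered as the supernatant at 21,000xg for 90 min. Channel-sum-equalised TMTpro 16plex LC-MS/MS quantified this protein. Each value, from duplicates, is a log-two fold change in thermal stability relative to solvent controls.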

pictilisib = compound: CS(=O)(=O)N1CCN(Cc2cc3nc(-c4cccc5[nH]ncc45)nc(N4CCOCC4)c3s2)CC1 [pictilisib]
How it was run: as §1

crizotinib = compound: C[C@@H](Oc1cc(-c2cnn(C3CCNCC3)c2)cnc1N)c1c(Cl)ccc(F)c1Cl [crizotinib]
How it was run: as §1

[1] = compound: C[C@H](C1=CC=C(C=C1)C(=O)NC2=C3C=CNC3=NC=C2)N
How it was run: as §1

duvelisib = compound: C[C@H](Nc1ncnc2nc[nH]c12)c1cc2cccc(Cl)c2c(=O)n1-c1ccccc1 [duvelisib]
How it was run: as §1

gandotinib = compound: Cc1cc(Nc2cc(CN3CCOCC3)c3nc(C)c(Cc4ccc(Cl)cc4F)n3n2)n[nH]1 [gandotinib]
How it was run: as §1

tozasertib = compound: Cc1cc(Nc2cc(N3CCN(C)CC3)nc(Sc3ccc(NC(=O)C4CC4)cc3)n2)n[nH]1 [tozasertib]
How it was run: as §1

doramapimod = compound: Cc1ccc(-n2nc(C(C)(C)C)cc2NC(=O)Nc2ccc(OCCN3CCOCC3)c3ccccc23)cc1 [doramapimod]
How it was run: as §1

bafetinib = compound: Cc1ccc(NC(=O)c2ccc(CN3CC[C@H](N(C)C)C3)c(C(F)(F)F)c2)cc1Nc1nccc(-c2cncnc2)n1 [bafetinib]
How it was run: as §1

[2] = compound: Cc1cccc(CC(=O)N2CCc3c2ccc(-c2cn(C)c4ncnc(N)c24)c3F)n1
How it was run: as §1

Measured: log2 fold change

NAA38 isoform 2 (UniProt Q9BRA0)
Chain of UniProt Q9BRA0 (Q9BRA0 whole entry, looked up): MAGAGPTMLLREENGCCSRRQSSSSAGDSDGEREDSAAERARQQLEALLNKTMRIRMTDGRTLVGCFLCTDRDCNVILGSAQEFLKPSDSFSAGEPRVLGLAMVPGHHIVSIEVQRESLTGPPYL
inactive: lapatinib -0.028 | pictilisib -0.018 | crizotinib 0.001 | duvelisib -0.016 | gandotinib 0.202 | tozasertib 0.062 | doramapimod -0.088 | bafetinib -0.041
active: [1] -0.382 | [2] 0.244

MRPS18A isoform 2 (UniProt Q9NVS2)
inactive: lapatinib 0.005 | pictilisib -0.046 | crizotinib -0.02 | [1] 0.262 | duvelisib -0.133 | gandotinib -0.164 | tozasertib 0.043 | doramapimod -0.005 | bafetinib 0 | [2] -0.226

NR2C2 isoform 2 (UniProt P49116)
Chain of UniProt P49116 (P49116 whole entry, looked up): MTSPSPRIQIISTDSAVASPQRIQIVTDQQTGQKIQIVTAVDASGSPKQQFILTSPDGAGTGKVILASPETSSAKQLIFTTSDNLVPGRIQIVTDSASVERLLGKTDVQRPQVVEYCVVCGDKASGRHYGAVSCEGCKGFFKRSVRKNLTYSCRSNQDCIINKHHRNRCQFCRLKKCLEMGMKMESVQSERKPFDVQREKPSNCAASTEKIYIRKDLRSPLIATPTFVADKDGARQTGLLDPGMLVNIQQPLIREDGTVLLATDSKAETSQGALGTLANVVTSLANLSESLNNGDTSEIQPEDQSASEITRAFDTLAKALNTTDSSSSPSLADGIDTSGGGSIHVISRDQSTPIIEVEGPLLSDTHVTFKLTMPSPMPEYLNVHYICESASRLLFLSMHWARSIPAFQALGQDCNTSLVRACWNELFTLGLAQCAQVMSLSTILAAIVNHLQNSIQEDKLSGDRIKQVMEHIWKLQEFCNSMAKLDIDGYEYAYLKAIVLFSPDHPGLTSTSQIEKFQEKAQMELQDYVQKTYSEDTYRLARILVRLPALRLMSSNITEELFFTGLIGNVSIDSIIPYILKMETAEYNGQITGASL
inactive: lapatinib -0.014 | pictilisib -0.025 | crizotinib -0.004 | [1] 0.064 | duvelisib -0.014 | gandotinib -0.079 | tozasertib -0.005 | doramapimod -0.004 | bafetinib 0.145 | [2] -0.025

MRPL51 (UniProt Q4U2R6)
inactive: lapatinib -0.051 | pictilisib -0.016 | crizotinib 0.056 | [1] -0.201 | duvelisib -0.004 | gandotinib 0.058 | tozasertib 0.083 | doramapimod -0.247 | bafetinib 0.02 | [2] 0.091

NCAPH2 (UniProt Q6IBW4)
inactive: lapatinib -0.075 | pictilisib -0.023 | crizotinib -0.04 | [1] -0.01 | duvelisib -0.03 | gandotinib -0.052 | tozasertib 0.058 | doramapimod -0.051 | bafetinib -0.036 | [2] 0.185

NOSTRIN (UniProt Q8IVI9)
inactive: lapatinib -0.022 | pictilisib -0.011 | crizotinib 0.06 | [1] 0.017 | duvelisib 0.047 | gandotinib -0.047 | tozasertib 0.058 | doramapimod -0.03 | bafetinib -0.078 | [2] -0.012

OGFOD2 (UniProt Q6N063)
Chain of UniProt Q6N063 (Q6N063 whole entry, looked up): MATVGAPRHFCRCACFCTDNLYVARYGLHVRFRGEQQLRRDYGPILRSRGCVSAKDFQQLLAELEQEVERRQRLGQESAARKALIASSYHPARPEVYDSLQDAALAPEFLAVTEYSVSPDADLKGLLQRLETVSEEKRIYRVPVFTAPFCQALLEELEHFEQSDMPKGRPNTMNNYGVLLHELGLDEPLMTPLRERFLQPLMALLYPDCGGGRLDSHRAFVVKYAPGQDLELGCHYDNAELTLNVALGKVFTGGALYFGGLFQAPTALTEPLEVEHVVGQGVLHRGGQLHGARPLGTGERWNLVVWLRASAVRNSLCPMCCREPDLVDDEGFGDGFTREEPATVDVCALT
inactive: lapatinib 0.034 | pictilisib -0.031 | crizotinib -0.017 | [1] -0.029 | duvelisib 0.045 | gandotinib -0.016 | tozasertib 0.019 | doramapimod -0.013 | bafetinib -0.09 | [2] 0.032

NSUN2 (UniProt Q08J23)
inactive: lapatinib -0.009 | pictilisib -0.006 | crizotinib -0.024 | [1] 0.072 | duvelisib -0.005 | gandotinib -0.05 | tozasertib -0.011 | doramapimod -0.009 | bafetinib -0.038 | [2] -0.007

MTMR6 (UniProt Q9Y217)
inactive: lapatinib 0.017 | pictilisib 0.025 | crizotinib -0.037 | [1] 0.071 | duvelisib 0.02 | gandotinib -0.024 | tozasertib 0.014 | doramapimod 0.056 | bafetinib 0.001 | [2] -0.113

PAN2 isoform 2 (UniProt Q504Q3)
inactive: lapatinib -0.044 | pictilisib 0.045 | crizotinib -0.085 | [1] 0.003 | duvelisib 0.041 | gandotinib -0.053 | doramapimod 0.09 | bafetinib -0.108 | [2] 0.084
active: tozasertib 0.27

NBN (UniProt O60934)
inactive: lapatinib 0.008 | pictilisib -0.006 | crizotinib -0.028 | [1] 0.033 | duvelisib -0.006 | gandotinib -0.05 | tozasertib 0.032 | doramapimod 0.001 | bafetinib -0.016 | [2] -0.026

NTMT1 (UniProt S4R338)
inactive: lapatinib 0.082

NAT1 (UniProt P18440)
Chain of UniProt P18440 (P18440 whole entry, looked up): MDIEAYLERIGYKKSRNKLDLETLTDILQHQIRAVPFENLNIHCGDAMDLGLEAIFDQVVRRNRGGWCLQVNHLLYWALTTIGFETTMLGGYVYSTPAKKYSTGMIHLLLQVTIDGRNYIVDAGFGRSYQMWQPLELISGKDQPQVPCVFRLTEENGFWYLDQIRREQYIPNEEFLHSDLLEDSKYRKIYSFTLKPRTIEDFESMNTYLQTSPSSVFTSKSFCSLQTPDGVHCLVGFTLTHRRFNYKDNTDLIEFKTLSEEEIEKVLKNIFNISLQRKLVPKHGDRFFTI
inactive: lapatinib 0.026 | pictilisib 0.111 | crizotinib -0.227 | [1] -0.089 | duvelisib 0.006 | gandotinib 0.004 | tozasertib -0.048 | doramapimod 0.058 | bafetinib 0.006 | [2] 0.083

PAK1 (UniProt Q13153)
inactive: lapatinib -0.037 | pictilisib -0.034 | crizotinib 0.019 | [1] -0.117 | duvelisib 0.044 | gandotinib -0.011 | tozasertib -0.02 | doramapimod -0.035 | bafetinib 0.002 | [2] -0.005

NMT1 (UniProt P30419)
Chain of UniProt P30419 (P30419 whole entry, looked up): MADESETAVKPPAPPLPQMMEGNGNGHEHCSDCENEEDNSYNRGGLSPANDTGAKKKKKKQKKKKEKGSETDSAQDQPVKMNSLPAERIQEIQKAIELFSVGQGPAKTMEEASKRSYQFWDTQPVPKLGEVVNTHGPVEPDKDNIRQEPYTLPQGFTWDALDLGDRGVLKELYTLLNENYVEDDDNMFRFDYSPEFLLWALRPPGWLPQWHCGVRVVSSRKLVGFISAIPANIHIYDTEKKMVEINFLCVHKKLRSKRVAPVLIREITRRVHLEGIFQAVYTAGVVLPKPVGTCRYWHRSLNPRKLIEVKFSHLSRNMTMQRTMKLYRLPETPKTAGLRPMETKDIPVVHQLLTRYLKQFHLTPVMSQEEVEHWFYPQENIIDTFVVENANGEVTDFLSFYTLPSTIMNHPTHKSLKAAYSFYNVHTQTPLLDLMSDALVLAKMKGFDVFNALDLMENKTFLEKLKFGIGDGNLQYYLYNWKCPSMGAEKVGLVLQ
inactive: lapatinib 0.02 | pictilisib 0.005 | crizotinib -0.006 | [1] 0.016 | duvelisib -0.023 | gandotinib -0.021 | tozasertib 0.012 | doramapimod -0.015 | bafetinib 0.09 | [2] -0.034

NUP133 (UniProt Q8WUM0)
active: gandotinib 0.251
inactive: lapatinib -0.007 | pictilisib -0.01 | crizotinib -0.093 | [1] -0.075 | duvelisib -0.01 | tozasertib 0.042 | doramapimod 0.061 | bafetinib -0.074 | [2] 0.218

NGLY1 (UniProt Q96IV0)
inactive: lapatinib -0.017 | pictilisib -0.002 | crizotinib -0.058 | [1] 0.038 | duvelisib -0.001 | gandotinib -0.053 | tozasertib -0.025 | doramapimod -0.013 | bafetinib -0.048 | [2] 0.04

OPA1 isoform 2 (UniProt O60313)
inactive: lapatinib -0.017 | pictilisib 0.002 | crizotinib -0.096 | [1] -0.013 | duvelisib -0.002 | tozasertib 0.03 | doramapimod 0.023 | bafetinib -0.073 | [2] 0.048
active: gandotinib -0.248

PANK2 (UniProt Q9BZ23)
inactive: lapatinib 0.079 | pictilisib 0.143 | crizotinib -0.073 | [1] -0.023 | duvelisib -0.126 | gandotinib 0.077 | tozasertib 0.008 | doramapimod -0.008 | bafetinib -0.029 | [2] 0.095

MTA1 (UniProt Q13330)
inactive: lapatinib -0.002 | pictilisib 0 | crizotinib -0.008 | [1] 0.001 | duvelisib -0.059 | gandotinib -0.067 | tozasertib -0.002 | doramapimod -0.009 | bafetinib 0.023 | [2] 0.017

NUDT5 (UniProt Q9UKK9)
active: [1] -0.299
inactive: lapatinib 0.003 | pictilisib -0.036 | crizotinib 0.007 | duvelisib 0.051 | gandotinib 0.211 | tozasertib -0.018 | doramapimod -0.015 | bafetinib -0.016 | [2] 0.212

PAK4 (UniProt O96013)
inactive: lapatinib -0.147 | pictilisib 0.139 | crizotinib 0.037 | [1] 0.163 | duvelisib 0.05 | tozasertib 0.18 | doramapimod -0.236 | bafetinib -0.011 | [2] -0.12
active: gandotinib 0.709

OSBP2 (UniProt Q969R2)
Chain of UniProt Q969R2 (Q969R2 whole entry, looked up): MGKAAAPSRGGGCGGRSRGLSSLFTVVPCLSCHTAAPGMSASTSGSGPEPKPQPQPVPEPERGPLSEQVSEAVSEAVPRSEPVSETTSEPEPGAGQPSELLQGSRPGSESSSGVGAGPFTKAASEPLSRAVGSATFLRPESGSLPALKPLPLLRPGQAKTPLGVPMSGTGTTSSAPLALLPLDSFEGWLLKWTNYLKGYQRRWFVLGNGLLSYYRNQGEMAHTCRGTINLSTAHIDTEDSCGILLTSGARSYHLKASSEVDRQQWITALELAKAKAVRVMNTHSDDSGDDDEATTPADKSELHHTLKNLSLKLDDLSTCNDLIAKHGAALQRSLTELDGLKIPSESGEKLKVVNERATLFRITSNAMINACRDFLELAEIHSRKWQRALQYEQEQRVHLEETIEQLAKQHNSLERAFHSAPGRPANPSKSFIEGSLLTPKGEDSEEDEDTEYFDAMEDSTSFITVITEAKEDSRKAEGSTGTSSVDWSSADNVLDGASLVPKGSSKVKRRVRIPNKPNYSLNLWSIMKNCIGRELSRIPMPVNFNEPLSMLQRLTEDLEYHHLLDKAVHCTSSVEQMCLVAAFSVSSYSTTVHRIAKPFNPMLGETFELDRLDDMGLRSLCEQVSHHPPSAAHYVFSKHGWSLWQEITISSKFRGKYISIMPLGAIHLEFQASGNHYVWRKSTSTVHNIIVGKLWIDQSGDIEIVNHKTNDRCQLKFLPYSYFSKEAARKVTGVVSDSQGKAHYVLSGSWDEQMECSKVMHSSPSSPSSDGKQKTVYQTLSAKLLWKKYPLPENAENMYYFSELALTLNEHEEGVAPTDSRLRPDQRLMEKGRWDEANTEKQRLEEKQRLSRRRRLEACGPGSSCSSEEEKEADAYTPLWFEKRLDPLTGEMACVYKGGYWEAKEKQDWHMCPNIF
active: [1] -0.666
inactive: lapatinib 0.003 | pictilisib 0.024 | crizotinib -0.074 | duvelisib 0.116 | gandotinib 0.194 | tozasertib -0.028 | doramapimod 0.018 | bafetinib -0.037 | [2] 0.23

N6AMT1 (UniProt Q9Y5N5)
inactive: lapatinib -0.018 | pictilisib -0.038 | crizotinib -0.02 | duvelisib -0.017 | gandotinib -0.033 | tozasertib 0.008 | doramapimod 0.014 | bafetinib -0.109 | [2] -0.098
active: [1] 0.34

PARP14 (UniProt Q460N5)
Chain of UniProt Q460N5 (Q460N5 whole entry, looked up): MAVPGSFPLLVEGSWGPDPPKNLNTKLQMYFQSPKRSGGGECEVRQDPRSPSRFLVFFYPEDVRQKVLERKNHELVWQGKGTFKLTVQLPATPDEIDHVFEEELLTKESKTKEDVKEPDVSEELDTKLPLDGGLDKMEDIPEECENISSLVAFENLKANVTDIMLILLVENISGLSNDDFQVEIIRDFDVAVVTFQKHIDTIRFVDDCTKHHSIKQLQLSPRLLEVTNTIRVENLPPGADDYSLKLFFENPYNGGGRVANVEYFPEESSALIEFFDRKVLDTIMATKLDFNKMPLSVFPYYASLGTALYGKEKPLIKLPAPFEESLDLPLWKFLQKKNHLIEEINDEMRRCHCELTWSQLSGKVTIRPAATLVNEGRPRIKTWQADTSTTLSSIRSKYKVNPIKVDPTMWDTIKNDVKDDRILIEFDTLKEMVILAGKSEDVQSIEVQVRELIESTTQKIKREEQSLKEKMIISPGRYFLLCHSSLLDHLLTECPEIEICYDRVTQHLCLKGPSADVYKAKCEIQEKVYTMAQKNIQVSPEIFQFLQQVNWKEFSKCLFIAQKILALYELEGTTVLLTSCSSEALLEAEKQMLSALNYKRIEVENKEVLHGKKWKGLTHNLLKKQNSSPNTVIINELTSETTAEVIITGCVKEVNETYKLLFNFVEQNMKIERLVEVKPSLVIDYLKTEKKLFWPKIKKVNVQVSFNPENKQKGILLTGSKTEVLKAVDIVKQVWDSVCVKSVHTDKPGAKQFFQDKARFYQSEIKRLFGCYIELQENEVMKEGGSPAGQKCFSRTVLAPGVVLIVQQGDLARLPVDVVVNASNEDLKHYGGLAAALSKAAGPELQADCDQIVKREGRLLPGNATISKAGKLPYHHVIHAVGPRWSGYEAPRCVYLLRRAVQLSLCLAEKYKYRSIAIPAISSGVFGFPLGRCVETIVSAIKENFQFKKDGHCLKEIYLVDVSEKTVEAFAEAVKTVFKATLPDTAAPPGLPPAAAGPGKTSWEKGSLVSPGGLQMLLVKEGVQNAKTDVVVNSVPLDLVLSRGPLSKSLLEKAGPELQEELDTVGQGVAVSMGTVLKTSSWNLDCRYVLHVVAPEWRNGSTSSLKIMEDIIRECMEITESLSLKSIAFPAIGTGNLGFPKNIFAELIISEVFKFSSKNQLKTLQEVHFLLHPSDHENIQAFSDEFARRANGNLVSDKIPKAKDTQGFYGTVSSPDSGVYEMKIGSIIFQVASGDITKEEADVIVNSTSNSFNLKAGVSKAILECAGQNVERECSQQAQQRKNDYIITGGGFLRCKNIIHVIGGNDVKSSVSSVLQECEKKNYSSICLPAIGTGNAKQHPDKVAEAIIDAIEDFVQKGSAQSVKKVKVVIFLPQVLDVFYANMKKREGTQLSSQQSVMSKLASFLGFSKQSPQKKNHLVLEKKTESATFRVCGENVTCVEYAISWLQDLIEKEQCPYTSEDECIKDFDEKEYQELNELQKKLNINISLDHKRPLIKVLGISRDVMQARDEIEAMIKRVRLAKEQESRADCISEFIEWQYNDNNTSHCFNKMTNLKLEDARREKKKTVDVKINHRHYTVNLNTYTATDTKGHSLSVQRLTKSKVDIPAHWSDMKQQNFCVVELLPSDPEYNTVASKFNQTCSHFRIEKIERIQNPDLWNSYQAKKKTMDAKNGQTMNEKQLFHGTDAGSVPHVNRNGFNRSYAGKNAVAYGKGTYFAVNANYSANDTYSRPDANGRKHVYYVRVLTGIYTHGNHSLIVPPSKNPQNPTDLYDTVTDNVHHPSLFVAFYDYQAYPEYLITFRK
inactive: lapatinib -0.018 | pictilisib -0.057 | crizotinib -0.154 | [1] 0.148 | duvelisib -0.13 | gandotinib -0.123 | tozasertib -0.013 | doramapimod -0.013 | bafetinib -0.081 | [2] 0

NARS2 (UniProt Q96I59)
inactive: lapatinib 0.039 | pictilisib -0.132 | crizotinib -0.034 | [1] 0.039 | duvelisib -0.002 | gandotinib -0.058 | tozasertib 0.013 | doramapimod -0.01 | bafetinib -0.053 | [2] 0.024

OTUD7B (UniProt Q6GQQ9)
inactive: lapatinib 0.033 | pictilisib 0.025 | crizotinib -0.099 | [1] 0.006 | duvelisib -0.041 | gandotinib 0.032 | tozasertib -0.01 | doramapimod -0.012 | bafetinib -0.003 | [2] 0.003

MTHFD1 (UniProt V9GZ32)
inactive: lapatinib -0.067

NUCB2 (UniProt P80303)
Chain of UniProt P80303 (P80303 whole entry, looked up): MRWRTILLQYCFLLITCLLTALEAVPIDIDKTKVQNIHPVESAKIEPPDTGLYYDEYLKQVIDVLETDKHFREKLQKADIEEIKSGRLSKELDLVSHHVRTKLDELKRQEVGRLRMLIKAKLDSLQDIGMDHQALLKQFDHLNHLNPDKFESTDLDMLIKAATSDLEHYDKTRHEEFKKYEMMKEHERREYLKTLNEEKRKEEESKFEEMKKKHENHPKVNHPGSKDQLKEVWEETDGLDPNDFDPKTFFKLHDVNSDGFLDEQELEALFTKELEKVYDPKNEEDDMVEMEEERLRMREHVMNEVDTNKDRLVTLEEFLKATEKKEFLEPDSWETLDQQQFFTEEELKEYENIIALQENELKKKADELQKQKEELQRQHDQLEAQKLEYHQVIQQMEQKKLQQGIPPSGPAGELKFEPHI
active: [1] 0.253
inactive: lapatinib -0.006 | pictilisib -0.006 | crizotinib 0.041 | duvelisib 0.008 | gandotinib -0.044 | tozasertib 0.003 | doramapimod -0.024 | bafetinib -0.022 | [2] -0.126

PANK4 (UniProt Q9NVE7)
inactive: lapatinib -0.019 | pictilisib -0.037 | crizotinib -0.052 | [1] -0.049 | duvelisib -0.009 | gandotinib 0.125 | tozasertib 0.001 | doramapimod -0.001 | bafetinib -0.06 | [2] 0.022

NELFCD (UniProt Q8IXH7)
inactive: lapatinib -0.035 | pictilisib -0.048 | crizotinib -0.043 | [1] 0.074 | duvelisib 0.017 | gandotinib -0.087 | tozasertib -0.025 | doramapimod 0.045 | bafetinib -0.105 | [2] -0.029
